From PubChem
RORg inh: qHTS for inhibitors of ROR gamma transcriptional activity; Nuclear receptor ROR-gamma (Mus musculus), P51450; Drosophila S2 Gal4-RORgamma UAS-luciferase reporter, 20 h; Potency, µM (top dose mostly 53.6 µM), for inactives: top-dose activity change, negative = inhibition, actives largely listed as inhibitors; 310,000 compounds, 5.4% hits; note: potency is the fitted concentration of half-maximal effect; % is set by controls: 0 for no effect and ±100 for the full control effect; nearly all actives have a fitted effect of over 60% in size
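Drosophila S2 cells stably expressing Gal4-DBD/mouse RORγ fusion under metallothionein promoter plus UAS-luciferase; compound 1 h, then 700 uM CuSO4 induction for 20 h at ambient temperature; inhibition read as reduced luminescence.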
CtBP-E1A inh: qHTS Assay for Inhibitors of the CtBP/E1A Interaction; CtBP / adenovirus E1A interaction (AlphaScreen); AlphaScreen GST-E1A/His-CtBP binding, 1536-well; stronger effect = lower value; activity change, % (concentration not given with the values); 340,000 compounds, 0.49% hits; AID 651724, 2012; in the data active = activity change below about -65%; inconclusive = mostly about -30% to -63%; note: % is set by controls: 0 for no effect and ±100 for the full control effect
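Steps: dispense buffer (Tris pH 8.0, NaCl 300 mM, TCEP 1 mM, BSA, Tween 20); add 5X protein mix (GST-E1A, His-CtBP, 125 nM each); pin 23 nL compound; 2 h at 37 °C, dark; add 5X beads (50 ug/mL); 1 h; read.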
MBNL1-CUG inh: qHTS Assay for Inhibitors of MBNL1-poly(CUG) RNA binding; TR-FRET MBNL1-His/biotin-(CUG)12 binding, 665/545 ratio; 280,000 compounds, 0.036% hits; AID 2675, 2010; Potency, µM (titrated, usually from 57.5 µM), without a hit: top-dose activity change, negative = inhibition, hits mostly inhibitors; Muscleblind-like protein 1 (Homo sapiens), Q9NR56; active = well fitted inhibition curve with a large enough effect in the signal ratio, with a control signal flat, not every such curve was filed as active; inconclusive = small, poorly fitted or top-dose-only effect, or effect the other way, or a change in a side signal; inactive = no such curve, though single readings can be large or run the other way; the % refers to the signal ratio; note: potency is the fitted concentration of half-maximal effect; % is set by controls: 0 for no effect and ±100 for the full control effect
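His-tagged MBNL1 binding to biotinylated (CUG)12 RNA was measured by TR-FRET using terbium anti-His antibody (0.055 ng/ul final) and streptavidin-XL665 (5 nM final). Compounds were titrated 92 nM to 58 uM; 60 min at room temperature.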
Six1-Eya2 inh: qHTS Assay for Inhibitors of the Six1/Eya2 Interaction; 360,000 compounds, 0.56% hits; Homeobox protein SIX1 (Homo sapiens) + Protein phosphatase EYA2 (Homo sapiens), …; AID 651725, 2012; AlphaScreen GST-Six1/His-Eya2 binding, biochemical; stronger effect = lower value; activity change, % (no concentration beside the values); in the data active = activity change below about -65%; inconclusive = mostly about -30% to -63%; note: % is set by controls: 0 for no effect and ±100 for the full control effect
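Homogeneous AlphaScreen proximity assay pairing GST-Six1 with His-tagged Eya2 (added as 5X mix: 250 nM and 500 nM) in 50 mM Tris pH 8.0, 300 mM NaCl, 1 mM TCEP. Glutathione donor and nickel acceptor beads; 1 h, 37 °C, dark.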
Gal4-VP16 FLuc: VP16 counterscreen qHTS for inhibitors of ROR gamma transcriptional activity | Drosophila S2 Gal4-VP16 UAS-luciferase, luminescence, 20 h | Potency, µM (highest dose often 53.6 µM), for the others: at the highest dose activity, negative = inhibition, actives largely listed as inhibitors | 310,000 compounds, 3.5% hits | AID 2546, 2010;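 note: Gal4-VP16 expression switched on by copper sulfate through the metallothionein promoter; potency is the fitted concentration of half-maximal effect; % is set by controls: 0 for no effect and ±100 for the full control effect; nearly all actives have a fitted effect of over 50% in size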
CBFb RUNX1 block: qHTS Assay for Compounds Blocking the Interaction Between CBF-beta and RUNX1 for the Treatment of Acute Myeloid Leukemia | Runt-related transcription factor 1 (Homo sapiens) + Core-binding factor subunit beta … | AlphaScreen CBFb-His/RUNX1-biotin binding, biochemical | Potency, µM (titrated, usually from 59.8 µM), without a hit: at the highest dose activity, negative = inhibition, most hits filed as inhibitors | 230,000 tested, under 10 active; note: % of control where 0% means no effect
Target sequence (Q01196 whole entry, looked up): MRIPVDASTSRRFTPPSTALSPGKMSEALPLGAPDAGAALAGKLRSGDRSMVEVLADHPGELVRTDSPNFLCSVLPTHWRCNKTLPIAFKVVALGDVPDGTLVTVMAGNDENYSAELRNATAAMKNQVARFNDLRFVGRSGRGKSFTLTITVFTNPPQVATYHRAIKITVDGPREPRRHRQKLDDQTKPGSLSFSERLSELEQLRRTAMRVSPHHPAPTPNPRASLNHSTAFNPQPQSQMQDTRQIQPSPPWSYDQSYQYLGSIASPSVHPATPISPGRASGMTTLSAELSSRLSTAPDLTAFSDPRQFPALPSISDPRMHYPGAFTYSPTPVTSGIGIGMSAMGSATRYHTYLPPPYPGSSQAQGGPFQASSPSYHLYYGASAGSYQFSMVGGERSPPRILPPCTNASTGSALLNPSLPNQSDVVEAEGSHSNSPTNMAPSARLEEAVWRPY
Target sequence (Q13951 whole entry, looked up): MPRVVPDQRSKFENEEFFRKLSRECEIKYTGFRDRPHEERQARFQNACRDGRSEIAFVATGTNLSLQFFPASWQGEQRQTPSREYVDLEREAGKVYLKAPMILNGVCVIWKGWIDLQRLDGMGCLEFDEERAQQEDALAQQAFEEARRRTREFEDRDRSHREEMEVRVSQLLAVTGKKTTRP
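Read-out: AlphaScreen. Format: His-CBF-beta with biotinylated RUNX1 (30 nM each) preincubated 20 min, compound 15 min, Ni-chelate plus streptavidin beads 90 min; room temperature throughout.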
Starred values were filed as active, the others as inactive; [ ] = remark or other dose. Sampled rows, rich in hits. Any-hit rate of the full collection: about 5.5%. Unless noted, calls come from the whole dose curve; as a rule, active = well fitted curve in the direction sought with a large enough effect; inconclusive = small, poorly fitted or top-dose-only effect, or another doubt; inactive = no such curve, though single readings can be large; an effect the other way counts as inactive or inconclusive.

CNC(=O)NC(=O)C(C)OC(=O)CCCc1nc2ccccc2s1 (configuration not stated) was read as RORg inh -33.6%, CtBP-E1A inh 11.3, MBNL1-CUG inh -0.9%, Six1-Eya2 inh 8.3, Gal4-VP16 FLuc -22.8% and CBFb RUNX1 block -3.4%.
Cc1ccc(-c2ccc(C3C(C#N)=C(N)Oc4n[nH]c(C)c43)o2)cc1 (configuration not stated) was read as RORg inh 30.3%, CtBP-E1A inh -18.4, MBNL1-CUG inh -17.2%, Six1-Eya2 inh -14.5, Gal4-VP16 FLuc 11.2µM* and CBFb RUNX1 block 3.5%.
`C/C=C(\C=C\[C@@H](C)C/C=C/CC/C=C/C=C\C[C@@H](OC)/C(C)=C\C=C(C)C)CC(=O)O` gave RORg inh -1.6%, Gal4-VP16 FLuc -2.4% and CBFb RUNX1 block 27.6%.
Screening O=C(CSc1nnnn1-c1ccc(Cl)c(C(=O)O)c1)NC(c1ccccc1)c1ccccc1 returned RORg inh -10.6%, CtBP-E1A inh 4.5, MBNL1-CUG inh -10.6%, Six1-Eya2 inh -0.1, Gal4-VP16 FLuc -21.3% and CBFb RUNX1 block 5.7%.
For CCn1cc(C(=O)N2CCCC2)c(=O)c2cc(S(=O)(=O)N3CCC(C)CC3)ccc21 the results were RORg inh 1.6%, CtBP-E1A inh 8.5, MBNL1-CUG inh -5.4%, Six1-Eya2 inh 2.2 and Gal4-VP16 FLuc -1.1%.
Screening COc1cccc(/C=N/Nc2ccc(C(=O)O)cc2)c1O returned RORg inh 0.0316µM*, MBNL1-CUG inh inconclusive, Six1-Eya2 inh -6.9, Gal4-VP16 FLuc inconclusive and CBFb RUNX1 block 2.3%.
`O=C(CN1CCN(C(C(=O)Nc2ccc(F)cc2)c2ccccc2)CC1)NC1CC1` (configuration not stated) gave CtBP-E1A inh -2.3 and Six1-Eya2 inh 4.5.
For COc1ccc(C(=O)NC(=S)NC(C)C)cc1Br the results were RORg inh 1.78µM*, CtBP-E1A inh -10.0, MBNL1-CUG inh -12.6%, Six1-Eya2 inh -9.6, Gal4-VP16 FLuc 11.2µM* and CBFb RUNX1 block -4.9%.
For Cc1oc2c(c1C(=O)NCc1cccnc1)C(=O)c1ccccc1C2=O the results were RORg inh inconclusive, CtBP-E1A inh -15.2, MBNL1-CUG inh inconclusive, Six1-Eya2 inh -7.7, Gal4-VP16 FLuc 4.47µM* and CBFb RUNX1 block 3.6%.
COc1ccc(NC(=O)Cn2c(=O)oc3cc(S(=O)(=O)N4CCCC4)ccc32)cc1 was read as RORg inh 23.6%, CtBP-E1A inh 1.0, MBNL1-CUG inh 4.5%, Six1-Eya2 inh -7.6 and Gal4-VP16 FLuc -8.0%.
For Cc1ccc2sc(NNC(=O)C3=COCCO3)nc2c1C the results were RORg inh 5.62µM*, CtBP-E1A inh -0.7, MBNL1-CUG inh -0.1%, Six1-Eya2 inh -1.1, Gal4-VP16 FLuc inconclusive and CBFb RUNX1 block -9.6%.
`CNC(=S)N/N=C(\C)c1cccc([N+](=O)[O-])c1` gave RORg inh 3.55µM*, CtBP-E1A inh -1.6, MBNL1-CUG inh inconclusive, Six1-Eya2 inh -3.7, Gal4-VP16 FLuc 4.47µM* and CBFb RUNX1 block 6.9%.
CCOc1ccc(NC(=S)NC(=O)c2cccnc2)c([N+](=O)[O-])c1 was read as RORg inh 20µM*, CtBP-E1A inh -2.0, MBNL1-CUG inh inconclusive, Six1-Eya2 inh -23.2 and Gal4-VP16 FLuc 17.8µM*.
`CC(C)(C)NCC(O)COc1ccc(NC(=O)NC2CCCCC2)cc1` (configuration not stated) gave RORg inh -6.3% and Gal4-VP16 FLuc 3.6%.
Screening COC(=O)C(NC(=O)c1ccccc1)C(C)(C)SCc1ccccc1 (configuration not stated) returned CtBP-E1A inh 2.2 and Six1-Eya2 inh -15.3.
COc1cc(N2CCCC2)c(OC)cc1/C=C(/C#N)c1ccc(Br)cc1 was read as RORg inh -19.3%, CtBP-E1A inh inconclusive, MBNL1-CUG inh 1.7%, Six1-Eya2 inh inconclusive, Gal4-VP16 FLuc 10.8% and CBFb RUNX1 block -7.2%.
`O=C(NNc1nc2ccc(F)cc2s1)c1cccc(F)c1` gave RORg inh 3.98µM*, CtBP-E1A inh 4.0, MBNL1-CUG inh -3.1%, Six1-Eya2 inh -1.5, Gal4-VP16 FLuc inconclusive and CBFb RUNX1 block -12.4%.
Screening CCc1ccc2[nH]c(O)c(N=Nc3nc(-c4ccccc4)cs3)c2c1 returned RORg inh 12.6µM*, CtBP-E1A inh -19.9, MBNL1-CUG inh 13.7%, Six1-Eya2 inh inconclusive, Gal4-VP16 FLuc inconclusive and CBFb RUNX1 block inconclusive.
`CCc1ccc(NC(=S)NC2CC3CCCC(C2)N3Cc2cccs2)cc1` (configuration not stated) gave RORg inh 2µM*, CtBP-E1A inh 14.2, MBNL1-CUG inh 8.2%, Six1-Eya2 inh -22.3, Gal4-VP16 FLuc 12.6µM* and CBFb RUNX1 block -5.8%.
`C=CCc1ccccc1OCC(O)CN1CCN(CCN2C(=O)c3cccc4cccc(c34)C2=O)CC1` (configuration not stated) gave RORg inh -96.6%, CtBP-E1A inh -20.4, MBNL1-CUG inh inconclusive, Six1-Eya2 inh -13.9, Gal4-VP16 FLuc 11.2µM* and CBFb RUNX1 block -3.1%.
`COc1cc(/C=C2\SC(=S)N(NC(=O)c3cccnc3)C2=O)ccc1O` gave RORg inh -10.3%, MBNL1-CUG inh inconclusive, Six1-Eya2 inh inconclusive, Gal4-VP16 FLuc -2.9% and CBFb RUNX1 block -9.5%.
Screening NC(=S)N=Nc1c(O)[nH]c2ccccc12 returned RORg inh 20µM*, CtBP-E1A inh inconclusive, MBNL1-CUG inh inconclusive, Six1-Eya2 inh inconclusive, Gal4-VP16 FLuc -2.7% and CBFb RUNX1 block -7.3%.
For CN(C(=S)NC(=O)C12CC3CC(CC(C3)C1)C2)c1ccc(O)cc1 the results were Six1-Eya2 inh -6.5.
Screening Cc1ccc(NC(=O)COC(=O)CN2C(=O)NC3(CCCC3)C2=O)cc1F returned CtBP-E1A inh 1.2 and Six1-Eya2 inh 6.8.
For FC(F)(F)c1cccc(Cc2noc(CN3CCCCC3c3ccccn3)n2)c1 (configuration not stated) the results were RORg inh 22.4µM*, CtBP-E1A inh 7.0, MBNL1-CUG inh -8.7%, Six1-Eya2 inh -13.4, Gal4-VP16 FLuc -7.6% and CBFb RUNX1 block 6.1%.
CCn1c(C(=O)O)c(CC(=O)Nc2ccccc2OC)c2ccccc21 was read as RORg inh 10.0%, CtBP-E1A inh 7.8, MBNL1-CUG inh 0.1%, Six1-Eya2 inh 3.7 and Gal4-VP16 FLuc -6.0%.
O=C(CCN1CCCCCC1)Nc1ccc2c(c1)OCCO2 was read as RORg inh -1.4%, CtBP-E1A inh 2.8, MBNL1-CUG inh -1.8%, Six1-Eya2 inh 0.0, Gal4-VP16 FLuc 12.7% and CBFb RUNX1 block -1.2%.
`O=C(NNc1nc2ccccc2s1)c1ccc(F)cc1` gave RORg inh 0.562µM*, CtBP-E1A inh 6.4, MBNL1-CUG inh -2.0%, Six1-Eya2 inh -2.2, Gal4-VP16 FLuc 1.26µM* and CBFb RUNX1 block 3.2%.
